Experimental data from ChEMBL document CHEMBL4513146, “CO-ADD screening of Karazin Kharkiv National University (Ukraine) compounds”.
Entries with a potency or affinity are not part of this list.

Experiments:
[1] = system: Klebsiella pneumoniae; settings: Concentration 32 ug.mL-1;; ASSAY_TEST Inhibition of Bacterial Growth; detection method Absorption (OD600); MEDIA CAMHB; plate type 384well; NBS; CORNING #3640; time 18 hr
[2] = system: Candida albicans; settings: Concentration 32 ug.mL-1; ASSAY_TEST Inhibition of Fungal Growth; detection method Absorption (OD530)
[3] = system: Cryptococcus neoformans; settings: Concentration 32 ug.mL-1; ASSAY_TEST Inhibition of Fungal Growth; detection method Resazurin; Absorption (OD600-OD570); plate type 384well; NBS; CORNING #3640

SMILES | Inhibition [1] [%] | Inhibition [2] [%] | Inhibition [3] [%]
CCOC(=O)c1ccc(NC(=O)Cn2nc3ccc(Sc4cccc(F)c4)nn3c2=O)cc1 | 10.14 | 3.42 | -9.72
O=C(Cn1nc2c(Sc3ccccc3)nccn2c1=O)Nc1ccc(Br)cc1F | 9.23 | 5.59 | -9.93
Cc1ccc(Oc2nccn3c(=O)n(CC(=O)Nc4ccccc4C(F)(F)F)nc23)cc1 | 6.49 | 0.6 | -7.72
Cc1cc(Br)ccc1NC(=O)Cn1nc2c(Sc3ccccc3)nccn2c1=O | 5.06 | 6.68 | -7.39
O=C(CSc1nnc2ccc(C(=O)Nc3cccc(F)c3)cn12)Nc1ccc(F)c(F)c1 | 2.94 | 5.97 | -3.04
CCc1nnc2ccc(S(=O)(=O)N(Cc3ccccc3)c3ccccc3)cn12 | 4.93 | 2.38 | -7.97
CCc1ccc(N(Cc2cccc(F)c2)S(=O)(=O)c2cccn3c(CC)nnc23)cc1 | 9.15 | 4.6 | -6.35
O=c1n(Cc2nc(-c3ccc(OC(F)(F)F)cc3)no2)nc2ccc(-c3ccccc3)nn12 | 8.49 | 3.85 | -17.12
Cc1ccc(Nc2cc(C)n3c(=O)n(Cc4cc(=O)n5ccccc5n4)nc3n2)cc1F | 9.15 | -0.76 | -5.54
CSc1cccc(NC(=O)Cn2nc3ccc(-c4ccccc4)nn3c2=O)c1 | -3.17 | 3.96 | -8.45
Cc1ccc(NC(=O)Cn2nc3c(Sc4ccccc4)nccn3c2=O)c(C)c1 | 7.2 | 3.33 | -10.8
COc1ccc(NC(=O)Cn2nc3ccc(SC4CCCCC4)nn3c2=O)cc1OC | 8.74 | 4.98 | -24.6
CCc1cccc(NC(=O)Cn2nc3ccc(SC(C)C)nn3c2=O)c1 | 7.23 | 12.21 | -12.08
O=C(CCc1nnc2c3cc(-c4ccccc4)nn3ccn12)N1CCN(C(=O)c2ccco2)CC1 | 11.67 | 2.11 | -4.62
COc1cccc(Sc2nc3ccccc3n3c(=O)n(CC(=O)Nc4c(C)cc(C)cc4C)nc23)c1 | 4.89 | -0.39 | -17.68
Cc1nnc2c(S(=O)(=O)N(Cc3ccccc3)c3ccc(C(C)C)cc3)cccn12 | 8.51 | -1.81 | -8.23
CC(C)c1ccc(CNC(=O)CCc2nnc3c(N4CCCCC4)nc4ccccc4n23)cc1 | 8.5 | 0.52 | -24.76
O=C(Cn1nc2c(N3CCOCC3)nccn2c1=O)NCc1ccc(F)cc1 | 12.27 | 2.87 | -8.56
O=C(Cn1nc2c(SCc3ccccc3)nccn2c1=O)NC1CCCCC1 | 7.95 | 4.49 | -7.22
Cc1ccccc1CN(c1cccc(F)c1)S(=O)(=O)c1ccc2nncn2c1 | 6.25 | 3.9 | -4.05

SMILES | Inhibition [1] [%] | Inhibition [2] [%] | Inhibition [3] [%]
COc1cccc(CN(c2cc(C)cc(C)c2)S(=O)(=O)c2cccn3c(C)nnc23)c1 | -4.31 | 1.08 | -6.64
CCC(C)NC(=O)Cn1nc2n(CC(C)C)c(=O)c3ccc(C(=O)NC4CCCCC4)cc3n2c1=O (stereo not given) | 0.48 | -1.97 | -14.64
Cc1cc(C)cc(N(Cc2ccccc2)S(=O)(=O)c2cccn3cnnc23)c1 | -6.91 | 1.52 | -4.73
Cc1nnc2c(S(=O)(=O)N(Cc3cc(F)cc(F)c3)c3cccc(F)c3)cccn12 | 4.57 | 6.53 | -8.02
CCc1nnc2c(S(=O)(=O)N(Cc3cccc(F)c3)c3ccc(C)c(C)c3)cccn12 | 12.58 | 3.78 | -9.15
CCOc1ccccc1NC(=O)Cn1nc2c(Sc3ccccc3)nccn2c1=O | 3.54 | -0.33 | -18.53
COc1cc(OC)c(NC(=O)Cn2nc3c(Oc4ccccc4)nccn3c2=O)cc1Cl | -10.94 | 2.58 | -9.36
Cc1ccc(Oc2nc3ccccc3n3c(=O)n(CC(=O)Nc4ccc5c(c4)OCO5)nc23)cc1 | 4.57 | 10.98 | -25.85
CCCCN(CC)C(=O)CSc1nnc2c(=O)n(Cc3ccccc3F)ccn12 | 7.9 | 2.5 | -19.25
CC(C)c1nnc2c(=O)n(CC(=O)Nc3ccccc3)c3ccccc3n12 | 14.31 | 3.67 | -25.44
CC1CCN(C(=O)Cn2nc3n(Cc4ccco4)c(=O)c4sccc4n3c2=O)CC1 | 6.19 | 0.21 | -13.38
CCOC(=O)N1CCN(C(=O)CCc2nnc3c4cc(-c5ccccc5)nn4ccn23)CC1 | 14.35 | 1.03 | -14.62
CCCNC(=O)Cn1nc2nc(Nc3ccc(F)cc3)ccn2c1=O | -2.03 | -0.03 | -13.31
Cc1nnc2c(=O)n(CC(=O)Nc3ccccc3F)c3ccccc3n12 | 0.65 | 3.67 | -6.39
CCOC(=O)C1CCCN(C(=O)Cn2nc3n(CC(C)C)c(=O)c4sccc4n3c2=O)C1 (stereo not given) | 8.18 | -1.48 | -14.07
CCCCN(C)c1ccc2nnc(CCc3nc(-c4ccc(OCc5ccccc5)cc4)no3)n2n1 | 3.94 | 9.14 | -39.2
COc1cc(NC(=O)Cn2nc3c(Oc4ccccc4)nccn3c2=O)cc(OC)c1 | 11.9 | -1.97 | -7.5
CCCCOc1ccc(-c2cc3c4nnc(SCC(=O)Nc5ccc(Cl)cc5)n4ccn3n2)cc1 | 11.84 | 2.71 | -15.55
Cc1ccccc1Nc1cc(C)n2c(=O)n(CCc3ccccc3)nc2n1 | 8.17 | 2.84 | -4.15
Cc1ccc(-c2ccc3nn(CC(=O)Nc4c(C)cccc4C)c(=O)n3n2)cc1C | -0.65 | -0.71 | -7.01

SMILES | Inhibition [1] [%] | Inhibition [2] [%] | Inhibition [3] [%]
COc1cc(OC)c(NC(=O)Cn2nc3ccc(-c4ccc(C)c(C)c4)nn3c2=O)cc1Cl | 7.84 | 1.07 | -20.51
CCOc1ccc(NC(=O)Cn2nc3ccc(Sc4cccc(F)c4)nn3c2=O)cc1 | 0.85 | 6.64 | -8.03
COc1cccc(CNC(=O)CSc2nnc3c(=O)n(-c4cccc(OC)c4)ccn23)c1 | 10.15 | 1.25 | -6.98
CC(C)c1ccc(NC(=O)CSc2nc3ccccc3n3cnnc23)cc1 | 3.82 | 7.46 | -15.4
COc1ccccc1N1CCN(C(=O)CSc2nc3ccccc3n3cnnc23)CC1 | 8.29 | 2.74 | -5.08
CSc1cccc(NC(=O)Cn2c(=O)c3nnc(C(C)C)n3c3ccccc32)c1 | 10.43 | 3.45 | -18.2
Cc1ccc(NC(=O)Cn2nc3ccc(SC(C)C)nn3c2=O)c(Cl)c1 | 9.56 | 10.62 | -1.74
N#CCn1nc2n(Cc3ccccc3)c(=O)c3ccc(C(=O)NC4CCCCC4)cc3n2c1=O | 4.19 | 1.65 | -13.83
Cc1cc(C)c(NC(=O)Cn2nc3ccc(SCc4ccc(Cl)cc4)nn3c2=O)c(C)c1 | 3.59 | 6.58 | -25.9
COc1ccccc1-n1ccn2c(SCc3cccc(F)c3)nnc2c1=O | 7.21 | 2.05 | -9.16
O=C(Cn1nc2c(N3CCN(c4ccccc4)CC3)nccn2c1=O)Nc1ccc2c(c1)OCO2 | 5.9 | 4.15 | -7.4
CCCN(C)c1nccn2c(=O)n(CC(=O)Nc3cccc(Br)c3)nc12 | 8.58 | 1.99 | -9.25
CCCc1nnc2c(=O)n(CC(=O)Nc3cccc(C(C)=O)c3)c3ccccc3n12 | -4.73 | 6.89 | -25.21
CC(C)Cn1c(=O)c2sccc2n2c(=O)n(CC(=O)NC(C)C)nc12 | 6.06 | 1.49 | -7.6
Cc1[nH]c2ccccc2c1C(=O)CSc1nnc2c(=O)n(-c3ccc(F)c(F)c3)ccn12 | 14.26 | 1.72 | -11.39
Cc1cccc(CN(c2ccc(C(C)C)cc2)S(=O)(=O)c2cccn3c(C)nnc23)c1 | 9.59 | 3.05 | -9.59
COc1cccc(-n2ccn3c(SCc4ccccc4Cl)nnc3c2=O)c1 | 8.33 | 2.81 | -13.51
CCc1nnc2c(SCC(=O)Nc3cccc(C(C)=O)c3)nc3ccccc3n12 | 17.43 | -0.1 | -10.94
COc1ccc(-n2ccn3c(-c4ccc([N+](=O)[O-])cc4)nnc3c2=O)cc1 | 13.7 | -0.61 | -26.2
Cc1ccc(C)c(Cn2nc3ccc(-c4ccc(C)c(C)c4)nn3c2=O)c1 | 12.73 | 1.53 | -14.79
